{"source": "PubChem BioAssay AID1060", "about": "(Emory University Molecular Libraries Screening Center, 2008)", "note": "Measured potencies and affinities stand elsewhere. Calls of active or inactive are those of the source.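 The calls were made as follows: active = fitted half-inhibition concentration at or below a set limit, with percent of control there at most 60; inactive = the rest.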"}
{"biological_target": "Estrogen receptor beta (Homo sapiens) (UniProt Q92731)", "sequence (Q92731 whole entry, looked up)": "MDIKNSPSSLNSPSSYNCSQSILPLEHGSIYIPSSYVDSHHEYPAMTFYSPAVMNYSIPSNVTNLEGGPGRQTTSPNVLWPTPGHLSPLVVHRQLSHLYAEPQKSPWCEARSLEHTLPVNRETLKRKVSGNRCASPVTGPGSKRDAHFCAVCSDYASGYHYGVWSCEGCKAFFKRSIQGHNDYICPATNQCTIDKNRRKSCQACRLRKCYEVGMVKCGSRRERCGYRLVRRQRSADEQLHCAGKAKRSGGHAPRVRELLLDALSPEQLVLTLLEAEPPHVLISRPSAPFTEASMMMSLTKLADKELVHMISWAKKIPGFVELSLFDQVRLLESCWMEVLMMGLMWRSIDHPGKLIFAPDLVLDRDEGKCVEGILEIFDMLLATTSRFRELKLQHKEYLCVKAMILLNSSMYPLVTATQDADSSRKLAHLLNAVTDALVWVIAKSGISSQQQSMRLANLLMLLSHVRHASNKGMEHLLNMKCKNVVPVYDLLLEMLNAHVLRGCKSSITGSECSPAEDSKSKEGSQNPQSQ", "assay": "ERβ–SRC-3 coactivator interaction inhibitors, confirmation, orthogonal assay, biochemical, ELISA, streptavidin-HRP readout (AID 1060)", "conditions": "ERbeta-SRC-3 coactivator binding ELISA; series mostly up to 50 µM"}
{"compound": "CCc1cc(=O)[nH]c(SCC(=O)Nc2ccc(C(=O)OC)cc2)n1", "outcome": "inactive"}
{"compound": "COc1ccc2c(=O)c3c(=O)n(Cc4ccco4)c(-c4ccco4)nc3oc2c1", "outcome": "inactive"}
{"compound": "Cc1sc2ncnc(NCc3ccco3)c2c1C", "outcome": "inactive"}
{"compound": "CSc1nc2c(c(=O)[nH]1)C(c1cccs1)C1=C(CCCC1=O)N2", "note": "(stereo unspecified)", "outcome": "inactive"}
{"compound": "Cc1cc(C)cc(OCC(=O)Nc2ccc(N3CCCC3)cc2)c1", "outcome": "inactive"}
{"compound": "CC1CC(C(F)(F)C(F)(F)F)n2nc(C(=O)O)cc2N1", "note": "(stereo unspecified)", "outcome": "inactive"}
{"compound": "CCC(=O)Nc1ccc(C(=O)Cn2nc(C(=O)O)c3ccccc3c2=O)cc1", "outcome": "inactive"}
{"compound": "NC(=O)c1cccc2c1C(=O)N(C1CCCCC1)C2", "outcome": "inactive"}
{"compound": "O=S(=O)(Nc1ncnc2sc3c(c12)CCC3)c1ccc2ccccc2c1", "outcome": "inactive"}
{"compound": "CCCNCC1COc2ccccc2O1", "note": "(stereo unspecified)", "outcome": "inactive"}
{"compound": "CCC(=O)Nc1cccc(NC(C)=O)c1", "outcome": "inactive"}
{"compound": "COc1ccc(CCNC(=O)c2ccc3nc(-c4ccco4)c(-c4ccco4)nc3c2)cc1OC", "outcome": "inactive"}
{"compound": "Cc1ccc(C(=O)CSC2=C(C#N)C(c3ccco3)CC(=O)N2)c(C)c1", "note": "(stereo unspecified)", "outcome": "inactive"}
{"compound": "COc1ccc2nc(-c3ccco3)c(-c3ccco3)nc2c1", "outcome": "inactive"}
{"compound": "COc1ccccc1-c1nnc2sc(-c3cnccn3)nn12", "outcome": "inactive"}
{"compound": "Cc1cc(-c2csc(N)n2)c(C)n1C", "outcome": "inactive"}
